Data from PubChem BioAssay (NCATS).
Inconclusive results are not listed. A call without a number means that no potency is given here. Activity calls are given as the source filed them. The call rests on the fitted dose curve; in most records, active means well fitted inhibition curve with a large enough effect; inconclusive means small, poorly fitted or top-dose-only effect; inactive means flat fitted curve, though single readings scatter.

Assay: P-glycoprotein substrates identified in KB-8-5-11 adenocarcinoma cell line, qHTS therapeutic library screen (AID 1346987); further: nearly all actives have a fitted effect of over 65% in size
Details: KB-8-5-11 (P-gp overexpressing) viability, CellTiter-Glo, 72 h; series mostly up to 44.5 µM
Method in brief: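 P-gp-mediated resistance screen: KB-8-5-11 cells treated 72 h with compounds in dose-response. CellTiter-Glo viability.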
In the case of `CC12CCC3C(C)(C)C(O)CCC3(C)C1Cc1c(oc(C(=O)O)cc1=O)O2` (stereo not drawn), the Potency is reported as “inactive”. In the case of `OCC1=CC[C@@H]2C=CO[C@@H](O[C@@H]3O[C@H](CO)[C@@H](O)[C@H](O)[C@H]3O)[C@H]12`, the Potency is reported as “inactive”. With `CCC1CC2C(C)=CC3CCCCC3C2(C)C2(OC(=O)C(C)(O)OC2=O)O1` (stereo not drawn) the Potency was “inactive”.
